Sampled rows, rich in hits. Any-hit rate of the full collection: about 3.4%.
FBW7 act: FBW7 E3 ligase activators, primary screen, biochemical, AlphaScreen, human | F-box/WD repeat-containing protein 7 (Homo sapiens), Q969H0 | AlphaScreen FBW7–phospho-cyclin E peptide binding, activator screen | normalized activity (activation), % at 26.1 µM | actives 0.13% (n = 650,000); in the data active = normalized activity above about 1.9%;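 note: purified mutant Fbw7 with reduced substrate affinity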
TEAD-YAP inh: TEAD-YAP interaction inhibition, primary screen, TEAD-YAP interaction inhibitor project, luminescence, HEK-TIYL cells; TEAD-Gal4/YAP UAS-luciferase luminescence; inhibition, % at 9.12 µM; actives 1.4% (n = 640,000); AID 1259422, 2018; in the data active = inhibition above about 32%;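 note: 0% = median of test compound wells and 100% = reference inhibitor wells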
GPR151 activ: activators of human GPR151, primary screen, cell-based, PathHunter beta-arrestin, luminescence. AID 1508602, 2020. PathHunter beta-arrestin GPR151 cells. activation, % at 11.2 µM. actives 1% (n = 650,000); in the data active = activation above about 4.9%;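 note: 0% = median of compound wells and 100% = cells with positive control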
MITF inh: MITF inhibitors, primary screen, biochemical, AlphaScreen, human; Microphthalmia-associated transcription factor (Homo sapiens), O75030; AlphaScreen MITF homodimerization, bead proximity signal; inhibition, % at 2.6 µM; actives 0.91% (n = 650,000); AID 1259374, 2018; in the data active = inhibition above about 50%;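 note: 0% = vehicle wells with protein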
Target sequence (O75030 whole entry, looked up): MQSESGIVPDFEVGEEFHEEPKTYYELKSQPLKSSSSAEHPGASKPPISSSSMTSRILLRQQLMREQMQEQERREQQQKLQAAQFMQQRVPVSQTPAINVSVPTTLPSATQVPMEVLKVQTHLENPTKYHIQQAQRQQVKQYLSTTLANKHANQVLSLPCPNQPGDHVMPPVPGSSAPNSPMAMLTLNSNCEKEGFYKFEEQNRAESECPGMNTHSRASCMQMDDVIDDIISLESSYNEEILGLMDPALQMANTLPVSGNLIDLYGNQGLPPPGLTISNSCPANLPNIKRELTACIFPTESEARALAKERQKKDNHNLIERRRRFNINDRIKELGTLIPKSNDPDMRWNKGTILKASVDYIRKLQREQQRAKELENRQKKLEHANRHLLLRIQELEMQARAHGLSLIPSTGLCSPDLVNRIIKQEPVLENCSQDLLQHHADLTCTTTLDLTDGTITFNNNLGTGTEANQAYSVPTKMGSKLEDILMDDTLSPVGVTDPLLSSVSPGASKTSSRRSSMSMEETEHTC
* = called active by the depositor; . = no result shown.

SMILES | FBW7 act | TEAD-YAP inh | GPR151 activ | MITF inh
CCOC(=O)CN(C)Cc1c(C(=O)N2CCc3ccccc3C2)nc2ccc(Cl)cn12 | 0 | 10 | 0 | 9
c1ccc(CNc2nc(Nc3ccc(N4CCOCC4)cc3)nc3c2ncn3-c2ccsc2)cc1 | 0 | -10 | 3 | 21
Cn1ncc(Cl)c1C(=O)Nc1ccc(Cl)c(Cl)c1 | 0 | -24 | 0 | -5
COc1ccc(NC(=S)N2CCN(Cc3ccc4c(c3)OCO4)CC2)cc1 | 0 | -10 | -1 | 15
CCOc1ccc(N2C(=O)CC(N3CCCC4CCCCC43)C2=O)cc1 (configuration not stated) | 0 | 1 | -1 | -1
Cn1cnc(-c2ccccc2Nc2nc(Nc3ccc(N4CCOCC4)cc3)ncc2Cl)n1 | -1 | 33* | 1 | 27
COc1c(/C=N/NC(=O)c2ccccc2O)sc2ccccc12 | 0 | -11 | 1 | -12
C#CCOc1ccc(/C=C2\C(=O)ON=C2C)cc1OC | 0 | -10 | 2 | 68*
CC(C)C(=O)N1CCN(c2ccc(NC(=O)COc3ccccc3[N+](=O)[O-])cc2)CC1 | 0 | 50* | 0 | 9
COc1ccccc1/C=N\NC(=O)Cc1nnc(N)s1 | -1 | -5 | 0 | 6
CCOC(=O)c1csc(NC(=O)c2cc(C)nn2CC)n1 | 0 | -1 | -2 | -3
COc1ccc(-c2nc(NCCN3CCOCC3)c3ncn(-c4ccsc4)c3n2)cn1 | 0 | 35* | -1 | 20
Cc1ccc(S(=O)(=O)N2CCCCC2CCNC(=O)C(=O)NCc2cccnc2)cc1 (configuration not stated) | 1 | 36* | -1 | 2
COc1ccc(-c2nc3c(c4c2C[C@H](c2ccccc2)OC4)CN(C(=O)N[C@@H](C)c2ccccc2)CC3)c(C)c1 | 0 | . | -1 | -5
c1ccc2c(Nc3nccc(Nc4ccc(N5CCOCC5)cc4)n3)nccc2c1 | 0 | 62* | 4 | 15
O=C1C(=O)N(Cc2ccc(Br)cc2)c2ccc([N+](=O)[O-])cc21 | 0 | 33* | 0 | -14
CN1CCN(CC(=O)c2cccs2)CC1 | 0 | -4 | -1 | 34
O=C(CN1CCN(c2nc(-c3ccccc3)cs2)CC1)Nc1ccccc1[N+](=O)[O-] | 0 | 10 | 1 | 8
CN(C)c1cc2c(c(N(C)C)c1)C(=O)c1ccccc1C2=O | -1 | -1 | -2 | 54*
CCCOc1ccc(S(=O)(=O)NCc2ccncc2)c2ccccc12 | 0 | 32* | 0 | 16
COc1cc(Nc2nc(-c3ccc(C(N)=O)cc3)nc3c2ncn3-c2ccccc2)cc(OC)c1OC | 0 | 15 | 1 | -8
CCCCC(=O)N/N=C(\C)CC(=O)Nc1cccc(OC)c1 | 0 | 44* | 0 | 0
Oc1ccc(CCNc2nc(Nc3nccc4ccccc34)nc3c2ncn3-c2ccsc2)cc1 | 0 | 66* | 1 | 10
COc1cccc(/C=N\Nc2ccccn2)c1O | -1 | -44 | -2 | 61*
CCCCOc1ccc(CSCCN)cc1 | 0 | 46* | -1 | 3
SMILES | FBW7 act | TEAD-YAP inh | GPR151 activ | MITF inh
CCCC(=O)NC(c1ccccc1)c1ccc2cccnc2c1O (configuration not stated) | -2 | 85* | -1 | 50
COc1ccc(Nc2nc(-c3ccc(C(C)(C)C)cc3)nc3ccccc23)cc1 | 0 | 86* | 0 | 10
CCOc1cc(/C=C2\SC(N)=NC2=O)ccc1OC(=O)c1cccs1 | 0 | 35* | -2 | -1
COC(=O)c1ccc(NC(=O)Cn2cc(C=O)c3ccccc32)cc1 | 0 | 2 | -1 | -2
COCCNc1c(-c2ccccc2)c(=O)c1=O | 0 | 0 | 0 | 11
C=CCNCCCOc1ccc(C(C)C)c(C)c1 | 0 | 42* | -3 | 37
CCCN1C(=O)C2C(C(=O)Nc3ccc(C)c(C)c3)C3C=CC2(O3)C1C(=O)NC1CCCC(C)C1C (configuration not stated) | 0 | 17 | 2 | -1
Cn1c2c(c(=O)n(C)c1=O)C(c1ccc([N+](=O)[O-])cc1)Nc1ccccc1O2 (configuration not stated) | 0 | 11 | 0 | 26
c1ccc(-c2cc(NCc3ccco3)nc(-c3ccccn3)n2)nc1 | -1 | 59* | 1 | 111*
Cn1c(=O)cc(N2CCCC2)n(Cc2ccc(F)cc2F)c1=O | 0 | 1 | -1 | 10
CCN1CCN(C(=O)c2sc3ncnc(N4CCN(c5ccccn5)CC4)c3c2C)CC1 | 0 | 19 | 0 | 6
Cc1occc1C(=O)NCc1ccc(S(N)(=O)=O)cc1 | 0 | -6 | -1 | 7
Cc1ccc(S(=O)(=O)NCc2ccncc2)cc1C | 0 | 41* | 2 | 4
N#CC1=C(N)Oc2ccc3ccc(O)cc3c2C1c1cccnc1 (configuration not stated) | 0 | 4 | 0 | 1
c1csc(-c2nc(NC3CC3)c3ncn(-c4ccsc4)c3n2)c1 | 0 | 34* | -2 | 10
CC(C)c1ccc(C2CC(=O)NC(SCC(=O)Nc3cccc(C(F)(F)F)c3)=C2C#N)cc1 (configuration not stated) | 0 | -4 | 2 | 14
CCc1ccc(-c2cn3ccccc3n2)cc1 | 0 | 69* | -6 | 2
CCOc1cc(C2CC(=O)Nc3cc(C)c(C)cc32)cc(Br)c1OCC (configuration not stated) | 0 | 4 | -1 | 9
CCOc1cc(C2CC(=O)Nc3ccc4ccccc4c32)cc(Br)c1O (configuration not stated) | 0 | 36* | 1 | 2
CCN=C1NN=C(c2ccc(C)cc2)CS1 | 0 | 73* | 1 | 8
CCN(CC)Cc1c(O)ccc2c([N+](=O)[O-])c(C)n(-c3ccc(OC)cc3)c12 | 0 | 37* | -1 | -7
Cc1ccc2oc(=O)cc(CSc3nc(C)cc(C)c3C#N)c2c1 | 0 | 51* | -2 | -7
COc1ccc(C(=O)C[n+]2cc(-c3ccc(OC)cc3)n3c2CCCCC3)cc1 | 0 | 38* | 0 | -3
O=C(/C=C\c1ccccc1)Nc1c2c(nn1-c1ccc([N+](=O)[O-])cc1)CSC2 | 0 | -1 | 0 | -7
CC1=C(C(=O)OCCOc2ccccc2)C(c2cccc(Br)c2)C2=C(CC(c3ccccc3)CC2=O)N1 (configuration not stated) | 0 | 11 | 0 | -5
SMILES | FBW7 act | TEAD-YAP inh | GPR151 activ | MITF inh
C=CC1=C(C)C2=CC3=NC(=C(CC(=O)[O-])C4=NC(=C(C)C4=C([O-])[O-])C=c4[n-]c(c(C)c4CC)=CC1=N2)C(CCC(=O)[O-])C3C.C=CC1=C(C)C2=CC3=NC(=C(CC(=O)[O-])C4=NC(=C(C)C4=C([O-])[O-])C=c4[n-]c(c(C)c4CC)=CC1=N2)C(CCC(=O)[O-])C3C.[Cu+2].[Na+].[Na+].[Na+] (configuration not stated) | 0 | 14 | 0 | 60*
O=c1cnn([C@@H]2O[C@H](CO)[C@@H](O)[C@H]2O)c(=O)[nH]1 | 0 | 48* | 1 | -2
O=C(Nc1ccc(-c2ccccc2)cc1)c1ccccn1 | 0 | 64* | -5 | -9
FC(F)(F)C1=Nc2cccc3cccc(c23)N1 | 0 | 6 | 0 | 114*
COc1ccc(-c2nc(Nc3ccc(NC(C)=O)cc3)c3ncn(C(C)C)c3n2)cn1 | 0 | 35* | 4 | 3
CCOC(=O)c1[nH]c2c(c1C)C(=O)CC(c1ccco1)C2 (configuration not stated) | 0 | 58* | 2 | 21
